The source of these data is paper doi:10.1101/2024.03.05.583629.

This assay deals with pT7_6His-AlfaTag-HOXD13 (human, UniProt P35453 263-343). The assay is described as follows: PADIT-seq. Particulars: dsDNA, one strand shown.
Chain of pT7_6His-AlfaTag-HOXD13 (P35453 263-343): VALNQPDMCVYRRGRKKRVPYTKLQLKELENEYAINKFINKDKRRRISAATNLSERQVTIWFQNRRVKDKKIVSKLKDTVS
Consider “CTCGAGGATATCAAGATCTGGCCTCGGCATTTTATGCGGAACCTCTAGCTAGCCGACTCACTATAGGGATAATCGCCCTGAGCAAAGACC”, for which the binding signal came to 2.23 ± 0.0779 log2FC.

“CTCGAGGATATCAAGATCTGGCCTCGGCTCTGTAAAAGGAACCTCTAGCTAGCCGACTCACTATAGGGATAATCGCCCTGAGCAAAGACC” yielded a binding signal of 1.83 ± 0.0871 log2FC.

Consider “CTCGAGGATATCAAGATCTGGCCTCGGCCGCCCATCAGGAACCTCTAGCTAGCCGACTCACTATAGGGATAATCGCCCTGAGCAAAGACC”, for which the binding signal is -1.02 ± 0.114 log2FC.

“CTCGAGGATATCAAGATCTGGCCTCGGCTTTTTACTGGGAACCTCTAGCTAGCCGACTCACTATAGGGATAATCGCCCTGAGCAAAGACC” returned a binding signal of 2.73 ± 0.0875 log2FC.

In turn, “CTCGAGGATATCAAGATCTGGCCTCGGCCCTCTAAAAGGAACCTCTAGCTAGCCGACTCACTATAGGGATAATCGCCCTGAGCAAAGACC” showed a binding signal of 0.681 ± 0.104 log2FC.

Take “CTCGAGGATATCAAGATCTGGCCTCGGCTTTTTACCCGGAACCTCTAGCTAGCCGACTCACTATAGGGATAATCGCCCTGAGCAAAGACC”: the binding signal was -0.11 ± 0.103 log2FC.

For the sequence “CTCGAGGATATCAAGATCTGGCCTCGGCGCGTTAGCGGGAACCTCTAGCTAGCCGACTCACTATAGGGATAATCGCCCTGAGCAAAGACC”, the binding signal was -0.986 ± 0.133 log2FC.

With “CTCGAGGATATCAAGATCTGGCCTCGGCATGCCACGCGGAACCTCTAGCTAGCCGACTCACTATAGGGATAATCGCCCTGAGCAAAGACC”, the binding signal was -1.08 ± 0.113 log2FC.

The sequence “CTCGAGGATATCAAGATCTGGCCTCGGCCTTTTAACCGGAACCTCTAGCTAGCCGACTCACTATAGGGATAATCGCCCTGAGCAAAGACC” displayed a binding signal of 1.24 ± 0.0724 log2FC.

“CTCGAGGATATCAAGATCTGGCCTCGGCCACCTAAAAGGAACCTCTAGCTAGCCGACTCACTATAGGGATAATCGCCCTGAGCAAAGACC”: the binding signal was -0.327 ± 0.133 log2FC.

Take “CTCGAGGATATCAAGATCTGGCCTCGGCGCAATAAAAGGAACCTCTAGCTAGCCGACTCACTATAGGGATAATCGCCCTGAGCAAAGACC”: the binding signal worked out at 2.76 ± 0.0728 log2FC.

“CTCGAGGATATCAAGATCTGGCCTCGGCTTTTTAAGCGGAACCTCTAGCTAGCCGACTCACTATAGGGATAATCGCCCTGAGCAAAGACC” showed a binding signal of 0.814 ± 0.0936 log2FC.

In the case of “CTCGAGGATATCAAGATCTGGCCTCGGCGTTTTAGTAGGAACCTCTAGCTAGCCGACTCACTATAGGGATAATCGCCCTGAGCAAAGACC”, the binding signal stood at 1.61 ± 0.098 log2FC.

Take “CTCGAGGATATCAAGATCTGGCCTCGGCGGTCTAAAAGGAACCTCTAGCTAGCCGACTCACTATAGGGATAATCGCCCTGAGCAAAGACC”: the binding signal is -0.664 ± 0.0879 log2FC.

With “CTCGAGGATATCAAGATCTGGCCTCGGCGATCTAAAAGGAACCTCTAGCTAGCCGACTCACTATAGGGATAATCGCCCTGAGCAAAGACC”, the binding signal is -0.592 ± 0.0883 log2FC.

The sequence “CTCGAGGATATCAAGATCTGGCCTCGGCGTTTTACTTGGAACCTCTAGCTAGCCGACTCACTATAGGGATAATCGCCCTGAGCAAAGACC” yielded a binding signal of 1.25 ± 0.0875 log2FC.

Take “CTCGAGGATATCAAGATCTGGCCTCGGCCCATTAAAAGGAACCTCTAGCTAGCCGACTCACTATAGGGATAATCGCCCTGAGCAAAGACC”: the binding signal was found to be 2.92 ± 0.0908 log2FC.

For the sequence “CTCGAGGATATCAAGATCTGGCCTCGGCTTTTTATGCGGAACCTCTAGCTAGCCGACTCACTATAGGGATAATCGCCCTGAGCAAAGACC”, the binding signal worked out at 2.03 ± 0.081 log2FC.

Sequence “CTCGAGGATATCAAGATCTGGCCTCGGCTTTTTAAATGGAACCTCTAGCTAGCCGACTCACTATAGGGATAATCGCCCTGAGCAAAGACC” returned a binding signal of 1.81 ± 0.0949 log2FC.

Consider “CTCGAGGATATCAAGATCTGGCCTCGGCCCGTTAAAAGGAACCTCTAGCTAGCCGACTCACTATAGGGATAATCGCCCTGAGCAAAGACC”, for which the binding signal amounted to 2.37 ± 0.0792 log2FC.

As to “CTCGAGGATATCAAGATCTGGCCTCGGCATTCTAAAAGGAACCTCTAGCTAGCCGACTCACTATAGGGATAATCGCCCTGAGCAAAGACC”, the binding signal is -0.358 ± 0.0968 log2FC.

The sequence “CTCGAGGATATCAAGATCTGGCCTCGGCATCGTAAAAGGAACCTCTAGCTAGCCGACTCACTATAGGGATAATCGCCCTGAGCAAAGACC” had a binding signal of 2.79 ± 0.0886 log2FC.

Turning to “CTCGAGGATATCAAGATCTGGCCTCGGCTTTTTAGGGGGAACCTCTAGCTAGCCGACTCACTATAGGGATAATCGCCCTGAGCAAAGACC”, the binding signal stood at 1.5 ± 0.0951 log2FC.

For “CTCGAGGATATCAAGATCTGGCCTCGGCCAATGGGCGGGAACCTCTAGCTAGCCGACTCACTATAGGGATAATCGCCCTGAGCAAAGACC”, the binding signal is -0.903 ± 0.11 log2FC.

Take “CTCGAGGATATCAAGATCTGGCCTCGGCTGGGTAAAAGGAACCTCTAGCTAGCCGACTCACTATAGGGATAATCGCCCTGAGCAAAGACC”: the binding signal was -0.514 ± 0.0905 log2FC.

Take “CTCGAGGATATCAAGATCTGGCCTCGGCGGCCTAAAAGGAACCTCTAGCTAGCCGACTCACTATAGGGATAATCGCCCTGAGCAAAGACC”: the binding signal is -0.691 ± 0.105 log2FC.
